Assay results as given in publication PMC7862700, “An all-to-all approach to the identification of sequence-specific readers for epigenetic DNA modifications on cytosine”.

What was measured:
Experiment in all cases: DAPPL (digital affinity profiling via proximity ligation, sequencing); 10 mM Tris-HCl pH 7.5, 50 mM NaCl, 1 mM DTT, 4% glycerol, room temperature, 30 min; GST-TFs on glutathione beads, 16-mer random dsDNA library, 0.1% formaldehyde crosslink after washing; high values mean tight binding
FEV = molecular target: T1, FEV (Homo sapiens, UniProt Q99581 1-238); conditions: protein: recombinant; tags: N-terminal GST; dsDNA, one strand shown
T1 sequence: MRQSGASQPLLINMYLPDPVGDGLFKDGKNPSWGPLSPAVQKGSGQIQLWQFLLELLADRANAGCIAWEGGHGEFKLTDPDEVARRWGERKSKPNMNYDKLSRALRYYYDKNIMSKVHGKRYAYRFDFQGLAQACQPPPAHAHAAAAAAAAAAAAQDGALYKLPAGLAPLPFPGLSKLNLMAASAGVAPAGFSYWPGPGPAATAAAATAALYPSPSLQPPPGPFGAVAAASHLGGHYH
Method in brief: (§1)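 The binding signal reported is, for every hexamer, its read frequency for a factor over its read frequency for the tag-only sample. Reads came from pools of yeast-expressed, GST-fused human transcription factors on glutathione beads, barcoded with DNA and mixed with that sample, which were incubated with 200 nmole of a random double-stranded 16-mer DNA library in Tris/NaCl/DTT/glycerol buffer at room temperature for 30 min. After washing, the pools were crosslinked with 0.1% formaldehyde, proximity-ligated with BsaI/T4 ligase for 1 h at 37 °C, PCR-amplified and sequenced on an Illumina NextSeq500.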

ETV5 = ETV5 (Homo sapiens, UniProt P41161 1-510); conditions: protein: recombinant; tags: N-terminal GST; dsDNA, one strand shown
Method in brief: as §1

HSF1 = HSF1 (Homo sapiens, UniProt Q00613 1-529); conditions: protein: recombinant; tags: N-terminal GST; chain copies: 3; dsDNA, one strand shown
Method in brief: as §1

SPIC = molecular target: T2, SPIC (Homo sapiens, UniProt Q8N5J4 1-248); conditions: protein: recombinant; tags: N-terminal GST; dsDNA, one strand shown
T2 sequence: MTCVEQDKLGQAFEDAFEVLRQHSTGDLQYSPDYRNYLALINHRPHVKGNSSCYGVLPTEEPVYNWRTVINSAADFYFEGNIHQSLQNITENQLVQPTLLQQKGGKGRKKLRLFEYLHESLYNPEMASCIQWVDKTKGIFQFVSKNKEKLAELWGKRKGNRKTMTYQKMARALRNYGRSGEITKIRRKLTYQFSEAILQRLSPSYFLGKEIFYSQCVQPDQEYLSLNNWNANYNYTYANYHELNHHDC
Method in brief: as §1

ELF4 = ELF4 (Homo sapiens, UniProt Q99607 1-663); conditions: protein: recombinant; tags: N-terminal GST; dsDNA, one strand shown
Method in brief: as §1

ELK4 = molecular target: T3, ELK4 (Homo sapiens, UniProt P28324-2 1-405); conditions: protein: recombinant; tags: N-terminal GST; dsDNA, one strand shown
T3 sequence: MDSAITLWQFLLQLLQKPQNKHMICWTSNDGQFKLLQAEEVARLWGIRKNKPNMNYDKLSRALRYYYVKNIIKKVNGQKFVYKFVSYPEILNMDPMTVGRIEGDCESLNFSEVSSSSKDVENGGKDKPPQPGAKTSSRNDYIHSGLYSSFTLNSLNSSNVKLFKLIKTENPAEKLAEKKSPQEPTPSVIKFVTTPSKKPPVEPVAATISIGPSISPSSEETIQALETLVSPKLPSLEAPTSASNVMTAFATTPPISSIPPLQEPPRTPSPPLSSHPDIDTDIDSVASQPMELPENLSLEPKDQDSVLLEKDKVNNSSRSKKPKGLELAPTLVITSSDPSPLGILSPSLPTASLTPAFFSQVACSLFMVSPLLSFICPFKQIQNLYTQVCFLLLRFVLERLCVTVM
Method in brief: as §1

ETV2 = molecular target: T4, ETV2 (Homo sapiens, UniProt O00321 1-342); conditions: protein: recombinant; tags: N-terminal GST; dsDNA, one strand shown
T4 sequence: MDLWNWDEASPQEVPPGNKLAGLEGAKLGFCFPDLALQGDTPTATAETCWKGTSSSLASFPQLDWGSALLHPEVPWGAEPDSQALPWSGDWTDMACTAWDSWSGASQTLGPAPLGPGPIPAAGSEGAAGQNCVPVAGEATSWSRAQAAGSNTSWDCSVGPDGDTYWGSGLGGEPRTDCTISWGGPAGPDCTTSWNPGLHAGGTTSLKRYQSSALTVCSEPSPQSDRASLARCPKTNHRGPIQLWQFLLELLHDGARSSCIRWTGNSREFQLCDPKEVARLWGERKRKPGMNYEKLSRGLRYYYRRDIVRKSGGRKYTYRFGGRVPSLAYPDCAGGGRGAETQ
Method in brief: as §1

ELF3 = molecular target: T5, ELF3 (Homo sapiens, UniProt P78545 1-371); conditions: protein: recombinant; tags: N-terminal GST; dsDNA, one strand shown
T5 sequence: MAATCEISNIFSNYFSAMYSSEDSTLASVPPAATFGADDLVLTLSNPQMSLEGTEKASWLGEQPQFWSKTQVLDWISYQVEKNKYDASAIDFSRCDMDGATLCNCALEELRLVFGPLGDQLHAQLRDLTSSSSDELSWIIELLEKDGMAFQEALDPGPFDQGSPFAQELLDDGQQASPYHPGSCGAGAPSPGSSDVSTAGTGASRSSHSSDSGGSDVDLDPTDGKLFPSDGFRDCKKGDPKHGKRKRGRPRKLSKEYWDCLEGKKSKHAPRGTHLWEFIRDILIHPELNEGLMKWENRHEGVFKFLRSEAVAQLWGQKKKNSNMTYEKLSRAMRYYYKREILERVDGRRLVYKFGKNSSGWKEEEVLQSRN
Method in brief: as §1

ETV1 = ETV1 (Homo sapiens, UniProt P50549 1-477); conditions: protein: recombinant; tags: N-terminal GST; dsDNA, one strand shown
Method in brief: as §1

Chain of ETV1 (P50549 whole entry): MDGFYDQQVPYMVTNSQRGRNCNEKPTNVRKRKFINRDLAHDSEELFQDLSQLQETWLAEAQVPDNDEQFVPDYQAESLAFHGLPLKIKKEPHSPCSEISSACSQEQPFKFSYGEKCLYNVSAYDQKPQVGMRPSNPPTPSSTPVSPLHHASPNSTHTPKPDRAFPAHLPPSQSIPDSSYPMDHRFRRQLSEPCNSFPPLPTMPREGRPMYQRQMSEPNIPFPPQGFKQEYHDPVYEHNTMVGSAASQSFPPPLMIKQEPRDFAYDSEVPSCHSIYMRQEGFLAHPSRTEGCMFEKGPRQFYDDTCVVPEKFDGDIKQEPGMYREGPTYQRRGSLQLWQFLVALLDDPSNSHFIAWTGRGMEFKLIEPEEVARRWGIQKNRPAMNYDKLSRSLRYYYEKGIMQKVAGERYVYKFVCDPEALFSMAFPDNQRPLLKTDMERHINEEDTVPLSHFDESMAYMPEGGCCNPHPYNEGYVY
Chain of ELF4 (Q99607 whole entry): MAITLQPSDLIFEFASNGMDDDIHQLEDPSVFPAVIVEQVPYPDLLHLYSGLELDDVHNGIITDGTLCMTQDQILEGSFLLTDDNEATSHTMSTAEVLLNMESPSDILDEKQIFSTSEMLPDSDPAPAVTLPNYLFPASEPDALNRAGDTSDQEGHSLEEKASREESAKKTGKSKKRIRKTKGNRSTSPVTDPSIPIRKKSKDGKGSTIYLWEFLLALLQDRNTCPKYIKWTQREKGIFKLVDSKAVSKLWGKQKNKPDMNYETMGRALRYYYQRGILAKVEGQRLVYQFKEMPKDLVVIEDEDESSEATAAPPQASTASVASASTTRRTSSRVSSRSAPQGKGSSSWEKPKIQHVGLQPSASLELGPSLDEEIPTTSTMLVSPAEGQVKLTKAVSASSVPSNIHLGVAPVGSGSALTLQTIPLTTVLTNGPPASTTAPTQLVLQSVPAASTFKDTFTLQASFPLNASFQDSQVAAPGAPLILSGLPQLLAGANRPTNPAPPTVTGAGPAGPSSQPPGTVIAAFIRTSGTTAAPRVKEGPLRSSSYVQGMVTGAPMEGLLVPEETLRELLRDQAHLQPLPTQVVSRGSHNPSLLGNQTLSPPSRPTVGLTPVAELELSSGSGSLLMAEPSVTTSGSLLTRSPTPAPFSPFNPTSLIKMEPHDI
Chain of ETV5 (P41161 whole entry): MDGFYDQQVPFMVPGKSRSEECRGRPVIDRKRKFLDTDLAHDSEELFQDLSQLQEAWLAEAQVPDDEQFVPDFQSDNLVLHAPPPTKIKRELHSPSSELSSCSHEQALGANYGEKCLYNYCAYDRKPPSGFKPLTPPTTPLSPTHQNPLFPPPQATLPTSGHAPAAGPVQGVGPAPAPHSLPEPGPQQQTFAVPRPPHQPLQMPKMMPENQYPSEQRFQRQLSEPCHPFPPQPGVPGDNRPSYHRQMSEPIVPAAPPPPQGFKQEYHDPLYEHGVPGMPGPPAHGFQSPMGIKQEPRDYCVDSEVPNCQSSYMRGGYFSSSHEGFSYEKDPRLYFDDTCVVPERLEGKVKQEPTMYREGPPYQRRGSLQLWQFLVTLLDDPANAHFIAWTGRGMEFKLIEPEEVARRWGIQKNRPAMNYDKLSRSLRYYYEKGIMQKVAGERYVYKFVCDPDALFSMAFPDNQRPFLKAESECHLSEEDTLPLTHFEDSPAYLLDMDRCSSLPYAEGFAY
Chain of HSF1 (Q00613 whole entry): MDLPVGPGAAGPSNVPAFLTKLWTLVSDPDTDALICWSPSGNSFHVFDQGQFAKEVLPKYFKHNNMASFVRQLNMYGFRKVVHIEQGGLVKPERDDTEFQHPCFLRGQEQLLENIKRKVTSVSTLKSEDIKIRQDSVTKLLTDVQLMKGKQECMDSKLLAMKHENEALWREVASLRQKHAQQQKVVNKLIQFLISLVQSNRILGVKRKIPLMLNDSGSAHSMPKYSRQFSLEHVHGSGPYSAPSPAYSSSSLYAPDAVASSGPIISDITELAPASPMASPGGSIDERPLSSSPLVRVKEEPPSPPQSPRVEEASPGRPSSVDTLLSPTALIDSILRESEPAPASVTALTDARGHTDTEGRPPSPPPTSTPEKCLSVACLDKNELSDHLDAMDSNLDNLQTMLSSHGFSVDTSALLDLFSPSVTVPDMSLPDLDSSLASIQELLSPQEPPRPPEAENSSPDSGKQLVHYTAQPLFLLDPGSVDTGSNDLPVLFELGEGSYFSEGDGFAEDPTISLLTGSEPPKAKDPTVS

GCGTTC
binding signal (FEV): 1.07 fold enrichment (6-mer frequency, TF over GST control) | binding signal (ETV5): 1.17 fold enrichment (6-mer frequency, TF over GST control) | binding signal (HSF1): 1.1 fold enrichment (6-mer frequency, TF over GST control) | binding signal (SPIC): 1.11 fold enrichment (6-mer frequency, TF over GST control) | binding signal (ELF4): 1.1 fold enrichment (6-mer frequency, TF over GST control) | binding signal (ELK4): 1.02 fold enrichment (6-mer frequency, TF over GST control) | binding signal (ETV2): 1.23 fold enrichment (6-mer frequency, TF over GST control) | binding signal (ELF3): 1.15 fold enrichment (6-mer frequency, TF over GST control) | binding signal (ETV1): 1.28 fold enrichment (6-mer frequency, TF over GST control)
